# Test results taken from PubChem BioAssay (NCATS).
# “And” between values parts separate entries of the source, which are not always exact repeats. Identical values can stand only once. Inconclusive results are not listed. Where a call stands in place of a potency, no number is given. The source made the active and inactive calls. Unless noted, calls follow the shape of the dose curve; as a rule, active = well fitted curve in the direction sought with a large enough effect; inconclusive = small, poorly fitted or top-dose-only effect, or another doubt; inactive = no such curve, though single readings can be large; an effect the other way counts as inactive or inconclusive.
# Legend:
# [1] = test system: Zika virus NS2B-NS3 protease (linked construct); assay: Primary screen NINDS Rhodamine qHTS for Zika virus inhibitors (AID 1347160); also: nearly all actives have a fitted effect of over 55% in size
# Summary of the method: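 Purified linked NS2B-NS3 protease (NS2B hydrophilic domain joined to NS3 protease by flexible linker), 25 nM in 10 mM Tris-HCl pH 8.0, 0.01% Tween 20. Compounds titrated, 15 min preincubation at room temperature; 1.5 microM Rhodamine110 substrate, FITC fluorescence change over 15 min.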
# [2] = target: Calcium and integrin-binding protein 1 (Homo sapiens) (UniProt Q99828); assay: Primary qHTS for Identification of Calcium Integrin Binding Protein 1 (CIB1) Competitor (AID 1508620);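 also: GST tagged CIB1 binding a fluorescein labelled alphaIIb integrin peptide tracer; top concentration of the series differs between compounds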
# Chain of Calcium and integrin-binding protein 1 (Homo sapiens) (Q99828 whole entry, looked up): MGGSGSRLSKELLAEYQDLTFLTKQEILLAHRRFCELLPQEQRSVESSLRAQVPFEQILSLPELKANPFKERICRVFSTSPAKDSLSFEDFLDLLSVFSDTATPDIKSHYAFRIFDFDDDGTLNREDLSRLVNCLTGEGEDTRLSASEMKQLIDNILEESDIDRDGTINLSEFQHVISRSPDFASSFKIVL
# Summary of the method: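 CIB1-GST (1 uM final) and compound incubated 15 min at room temperature before adding FITC-alphaIIb peptide tracer (100 nM final). Competition for binding read by fluorescence polarization (ex 480, em 540) after another 15 min at room temperature.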
# [3] = Primary qHTS for inhibitors of nuclear receptor binding SET domain protein 2 (NSD2) in an isogenic RCH-ACV NSD2 p.E1099K mutant (9B) (AID 1645876); also: potency is read from the fitted curve at half-maximal effect; nearly all actives have a fitted effect of over 70% in size
# [4] = target: Glutathione peroxidase 1 (Homo sapiens) (UniProt P07203); assay: Primary qHTS Assay for Inhibitors of Recombinant Selenoprotein Glutathione Peroxidase 1 (GPX1) (AID 1845191); also: nearly all actives have a fitted effect of over 65% in size; also: potency is read from the fitted curve at half-maximal effect
# Chain of Glutathione peroxidase 1 (Homo sapiens) (P07203 whole entry, looked up): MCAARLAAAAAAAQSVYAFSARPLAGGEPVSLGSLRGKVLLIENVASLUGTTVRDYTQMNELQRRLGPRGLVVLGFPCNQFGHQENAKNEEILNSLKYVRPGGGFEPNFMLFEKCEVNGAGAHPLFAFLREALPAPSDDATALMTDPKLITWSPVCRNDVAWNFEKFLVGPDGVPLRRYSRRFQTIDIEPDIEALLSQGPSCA
# Summary of the method: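 10 nM GPX1 + cpd, 30 min RT; start w/ 1 mM GSH, 0.5 mM cumene hydroperoxide, 0.5 mM NADPH, 100 nM GR, 0.01% BSA; buffer 50 mM Tris-HCl pH 7.5, 2 mM EDTA, 150 mM NaCl; Fl 340/450, 0 & 15 min.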
# [5] = target: Phospholipid hydroperoxide glutathione peroxidase GPX4 (Homo sapiens) (UniProt P36969); assay: Primary qHTS Assay for Inhibitors of Recombinant Selenoprotein Glutathione Peroxidase 4 (GPX4) (AID 1845192); settings: outcome: dose series up to 50 µM unless noted; also: nearly all actives have a fitted effect of over 65% in size
# Chain of Phospholipid hydroperoxide glutathione peroxidase GPX4 (Homo sapiens) (P36969 whole entry, looked up): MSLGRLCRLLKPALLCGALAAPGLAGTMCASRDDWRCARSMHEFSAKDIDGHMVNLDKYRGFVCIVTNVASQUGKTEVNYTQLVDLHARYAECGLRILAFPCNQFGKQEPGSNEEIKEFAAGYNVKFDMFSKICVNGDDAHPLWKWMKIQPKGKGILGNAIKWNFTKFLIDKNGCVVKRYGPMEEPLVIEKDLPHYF
# Summary of the method: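 NADPH consumption, followed by fluorescence at 340/450 nm between 0 and 15 min, reports GPX4 activity via coupled glutathione reductase (100 nM). Enzyme 200 nM was pre-exposed to compound 30 min; 0.5 mM cumene hydroperoxide and 1 mM GSH served as substrates.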
# [6] = target: Luciferin 4-monooxygenase (Photinus pyralis) (UniProt P08659); assay: Primary firefly luciferase (FLuc) qHTS assay for identification of artifact compounds. (AID 1845220); also: nearly all actives have a fitted effect of over 60% in size; also: potency is read from the fitted curve at half-maximal effect
# Summary of the method: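 Cell-free, 1536-well qHTS. Buffer pH 7.6 with 0.01% Tween-20 and 0.05% BSA; 10 uM D-luciferin, 10 uM ATP; 10 nM P. pyralis luciferase; luminescence after 5 min.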
# [7] = test system: Nanoluciferase (engineered Oplophorus gracilirostris luciferase); assay: Primary Nanoluciferase (NLuc) qHTS assay for identification of artifact compounds. (AID 1845222)
# Summary of the method: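 Compounds are pinned into diluted (1:55) conditioned medium of NLuc-expressing S16 cells and held 15 min at room temperature protected from light. Nano-Glo substrate follows, and luminescence is read 5 min later.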
# [8] = Primary redox qHTS assay for identification of artifact compounds. (AID 1845223)
# Summary of the method: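 Amplex Red (25 uM) and HRP (250 mU/mL) in HBSS, with compounds for 15 min, then 250 uM DTT for 30 min, room temperature, dark. Fluorescence 525/598 nm read; normalized to DMSO and 10 uM DA3003; Hill fit.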
# [9] = test system: CASKI; assay: Primary qHTS to identify gynecologic anti-cancer compounds using libraries of approved drugs and bioactive compounds (AID 1345084); settings: Gynecologic cancer cell panel viability, ATPlite luminescence, 48 h; series mostly up to 57.5 µM; also: nearly all actives have a fitted effect of over 55% in size; also: potency is read from the fitted curve at half-maximal effect
# Summary of the method: (§1)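 Luminescence from the ATPlite ATP-monitoring reagent indicates viable cell number; lower signal means cytotoxicity. Cells received compound 16 h after seeding and were exposed for 48 h across five concentrations.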
# [10] = test system: Es-2; assay: as above; settings: Gynecologic cancer cell panel viability, ATPlite luminescence, 48 h; series mostly up to 57.5 µM
# Summary of the method: as §1
# [11] = test system: HeLa; assay: as above; settings: Gynecologic cancer cell panel viability, ATPlite luminescence, 48 h; series mostly up to 57.5 µM
# Summary of the method: as §1
# [12] = test system: Hek293T; assay: as above; settings: Gynecologic cancer cell panel viability, ATPlite luminescence, 48 h, control line for the selectivity index; series mostly up to 57.5 µM
# Summary of the method: as §1
# [13] = test system: JEG-3; assay: as above; settings: Gynecologic cancer cell panel viability, ATPlite luminescence, 48 h; series mostly up to 57.5 µM
# Summary of the method: as §1
# [14] = test system: OV90; assay: as above; settings: Gynecologic cancer cell panel viability, ATPlite luminescence, 48 h; series mostly up to 57.5 µM
# Summary of the method: as §1
# [15] = test system: Tov-21-G; assay: as above; settings: Gynecologic cancer cell panel viability, ATPlite luminescence, 48 h; series mostly up to 57.5 µM
# Summary of the method: as §1
# [16] = test system: Tov112D; assay: as above; settings: Gynecologic cancer cell panel viability, ATPlite luminescence, 48 h; series mostly up to 57.5 µM
# Summary of the method: as §1
# [17] = Primary qHTS for inhibitors of nuclear receptor binding SET domain protein 2 (NSD2) in an RCH-ACV wild type WT cells (2C) (AID 1645877); also: nearly all actives have a fitted effect of over 70% in size; also: potency is read from the fitted curve at half-maximal effect
# [18] = test system: C33A; assay: Primary qHTS to identify gynecologic anti-cancer compounds using libraries of approved drugs and bioactive compounds (AID 1345084); settings: Gynecologic cancer cell panel viability, ATPlite luminescence, 48 h; series mostly up to 57.5 µM; also: nearly all actives have a fitted effect of over 55% in size; also: potency is read from the fitted curve at half-maximal effect
# Summary of the method: as §1
# [19] = Primary fluorescence-based thiol-reactive (MSTI) qHTS assay for identification of artifact compounds. (AID 1845221); also: nearly all actives have a fitted effect of over 65% in size; also: potency is read from the fitted curve at half-maximal effect
# Summary of the method: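 Compounds were incubated 1 h at room temperature in the dark with the MSTI probe (4 uM) in PBS pH 7.4, 2% DMSO. Signals were normalized between Acetyl-MSTI and MSTI.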
# [20] = qHTS drug screen for cell cycle checkpoint inhibitors in PARPi-resistant BRCA-mutant ovarian cancer cell lines. (AID 1963452; calls by dose curve); settings: PEO1/OlaR viability, CellTiter-Glo luminescence, 96 h, stronger effect = lower value
# Summary of the method: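 PEO1, PEO4 and PEO1/OlaR ovarian cancer cells, 600 per well, exposed 96 h at 37C to a dilution series. Viability read by CellTiter-Glo luminescence, normalized to DMSO and empty wells; activity summarized as Z-AUC.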
# [21] = measured here: PEO1 parental Z-AUC
compound,measurement,setting,value
Cc1cc2nc(NCCCO)n(CC(=O)c3cc(C(C)(C)C)c(O)c(C(C)(C)C)c3)c2cc1C,Potency,[1],inactive
same,outcome,[2],inactive
same,Potency,[3],8.17 µM (active)
same,Potency,[4],inactive
same,Potency,[5],inactive
same,Potency,[6],inactive
same,Potency,[7],inactive
same,Potency,[8],inactive
same,Potency,[9],inactive
same,Potency,[10],inactive
same,Potency,[11],inactive
same,Potency,[12],inactive
same,Potency,[13],inactive
same,Potency,[14],inactive
same,Potency,[15],inactive
same,Potency,[16],inactive
C=C(C)C(=O)O[C@H]1[C@H]2C(=C)C(=O)O[C@@H]2C[C@@H](C)/C=C\C(=O)[C@](C)(O)[C@@H]1OC(C)=O,Potency,[1],inactive
same,Potency,[17],inactive
same,Potency,[4],inactive
same,Potency,[5],inactive
same,Potency,[6],inactive
same,Potency,[7],inactive
same,Potency,[8],inactive
same,Potency,[18],11.2 µM (active)
same,Potency,[10],11.2 µM (active)
same,Potency,[13],10 µM (active)
same,Potency,[15],7.94 µM (active)
C=C1[C@@H](C2=CC(=O)OC2)CC[C@@]2(O)[C@@H]1CC1[C@H]2CC[C@@H]2C[C@@H](O[C@H]3O[C@@H](C)[C@@H](O[C@@H]4O[C@H](CO[C@@H]5O[C@H](CO)[C@@H](O)[C@H](O)[C@H]5O)[C@@H](O)[C@H](O)[C@H]4O)[C@H](OC)[C@H]3O)CC[C@]12C (stereo not given in full),Potency,[1],inactive
same,Potency,[3],1.94 µM (active)
same,Potency,[4],inactive
same,Potency,[5],inactive
same,"activity change, negative = inhibition",[6],0.528% [at 11.6 µM] (inactive)
same,"activity, negative = inhibition",[7],-0.15% [at 11.6 µM] (inactive)
same,Potency,[18],3.55 µM (active)
same,"activity change, negative = cytotoxicity",[9],-6.72% [at 11.6 µM] (inactive)
same,"activity change, negative = cytotoxicity",[14],-0.0855% [at 11.6 µM] (inactive)
same,Potency,[15],3.16 µM (active)
same,Potency,[16],2.24 µM (active)
O=C(NC(NC(=S)Nc1ccc(F)c([N+](=O)[O-])c1)C(Cl)(Cl)Cl)C(c1ccccc1)c1ccccc1 (stereo not given),Potency,[1],inactive
same,Potency,[3],5.41 µM (active) and 16.4 µM (active)
same,Potency,[17],20.6 µM (active)
same,Potency,[4],inactive
same,Potency,[5],inactive
same,Potency,[6],inactive
same,Potency,[7],inactive
same,Potency,[8],inactive
same,Potency,[9],inactive
same,Potency,[10],inactive
same,Potency,[11],inactive
same,Potency,[12],inactive
same,Potency,[13],inactive
same,Potency,[14],inactive
same,Potency,[15],inactive
same,Potency,[16],inactive
O=C(c1ccc(F)c(F)c1Nc1ccc(I)cc1F)N1CC(O)(C2CCCCN2)C1 (stereo not given),Potency,[1],inactive
same,Potency,[3],20.5 µM (active)
same,Potency,[17],18.3 µM (active)
same,Potency,[4],inactive
same,Potency,[5],inactive
same,Potency,[6],inactive
same,Potency,[19],inactive
same,Potency,[7],inactive
same,Potency,[8],inactive
same,Potency,[18],35.5 µM (active)
same,Potency,[9],28.2 µM (active)
same,Potency,[12],inactive
same,Potency,[13],inactive
CN1CCN(C(=O)c2ccc(Nc3nccc(-c4cccs4)n3)cc2Cl)CC1,Potency,[1],inactive
same,outcome,[2],inactive
same,Potency,[3],7.28 µM (active)
same,Potency,[17],6.49 µM (active)
same,Potency,[4],inactive
same,Potency,[5],inactive
same,Potency,[6],inactive
same,Potency,[19],inactive
same,Potency,[7],inactive
same,Potency,[8],inactive
same,Potency,[18],inactive
same,Potency,[9],inactive
same,Potency,[10],inactive
same,Potency,[11],inactive
same,Potency,[12],inactive
same,Potency,[14],inactive
C=CC(=O)Nc1cc(Nc2nccc(-c3cn(C)c4ccccc34)n2)c(OC)cc1N(C)CCN(C)C,Potency,[1],inactive
same,outcome,[2],inactive
same,Potency,[3],3.32 µM (active)
same,Potency,[4],inactive
same,Potency,[5],inactive
same,Potency,[6],inactive
same,Potency,[7],inactive
same,Z-AUC,[20],-0.422 (inactive)
same,Z-AUC,[20]; [21],-0.39
same,Z-AUC,[20]; measured here: PEO4 Z-AUC,-1.1
same,Potency,[9],14.1 µM (active)
Oc1ccc(Nc2nc(-c3ccc(Cl)cc3)cs2)cc1,Potency,[1],inactive
same,outcome,[2],inactive
same,Potency,[3],6.61 µM (active)
same,Potency,[17],6.61 µM (active)
same,Potency,[4],inactive
same,Potency,[5],inactive
same,Potency,[6],4.78 µM (active)
same,Potency,[19],1.5 µM (active)
same,Potency,[7],inactive
same,Potency,[8],inactive
same,Z-AUC,[20],-0.146 (inactive)
same,Z-AUC,[20]; [21],0.0588
same,Z-AUC,[20]; measured here: PEO4 Z-AUC,0.0633
same,Potency,[9],inactive
same,Potency,[10],inactive
same,Potency,[12],inactive
same,Potency,[13],inactive
same,Potency,[14],inactive
same,Potency,[15],inactive
COc1cccc(CNC(=O)Nc2nc(-c3ccncc3)cs2)c1,Potency,[1],inactive
same,outcome,[2],inactive
same,Potency,[3],7.28 µM (active)
same,Potency,[17],1.63 µM (active)
same,Potency,[4],inactive
same,Potency,[5],inactive
same,Potency,[6],inactive
same,Potency,[19],inactive
same,Potency,[7],inactive
same,Potency,[8],inactive
same,Potency,[18],inactive
same,Potency,[9],inactive
same,Potency,[10],inactive
same,Potency,[12],inactive
same,Potency,[13],inactive
same,Potency,[14],inactive
same,Potency,[15],inactive
same,Potency,[16],inactive
CC1(C)CC23[C@@H]4CC(=O)[C@@H]2COC(=O)[C@@H]3CC[C@H]41,Potency,[1],inactive
same,outcome,[2],inactive
same,Potency,[3],12.9 µM (active)
same,Potency,[17],7.28 µM (active)
same,Potency,[4],inactive
same,Potency,[5],inactive
same,Potency,[6],inactive
same,Potency,[19],inactive
same,Potency,[7],inactive
same,Potency,[8],inactive
same,Potency,[18],inactive
same,Potency,[9],inactive
same,Potency,[10],inactive
same,Potency,[11],inactive
same,Potency,[13],inactive
same,Potency,[14],inactive
same,Potency,[16],inactive
CC(C)N(CCCNC(=O)Nc1ccc(C(C)(C)C)cc1)C[C@H]1O[C@@H](n2cc(Br)c3c(N)ncnc32)[C@H](O)[C@@H]1O,Potency,[1],inactive
same,Potency,[3],12.9 µM (active) and 16.6 µM (active)
same,Potency,[17],12.9 µM (active) and 14.8 µM (active)
same,Potency,[4],inactive
same,Potency,[5],inactive
same,Potency,[6],inactive
same,Potency,[19],inactive
same,Potency,[7],inactive
same,Z-AUC,[20],0.222 (inactive)
same,Z-AUC,[20]; [21],0.00626
same,Z-AUC,[20]; measured here: PEO4 Z-AUC,-0.104
same,Potency,[18],inactive
same,Potency,[9],inactive
same,Potency,[10],inactive
same,Potency,[11],inactive
same,Potency,[12],inactive
same,Potency,[13],inactive
same,Potency,[14],inactive
same,Potency,[15],inactive
same,Potency,[16],inactive
CC(C)(C)c1ccc(CNC(=S)NCc2ccc(NS(C)(=O)=O)c(F)c2)cc1,Potency,[1],inactive
same,outcome,[2],inactive
same,Potency,[3],20.5 µM (active)
same,Potency,[17],12.9 µM (active)
same,Potency,[4],14.3 µM (active)
same,Potency,[5],inactive
same,Potency,[6],inactive
same,Potency,[19],inactive
same,Potency,[7],inactive
same,Potency,[18],inactive
same,Potency,[9],inactive
same,Potency,[10],inactive
same,Potency,[11],inactive
same,Potency,[12],inactive
same,Potency,[14],inactive
same,Potency,[15],inactive
same,Potency,[16],inactive
